The test system of assay [1] is Sodium/Iodide Symporter (NIS), SLC5A5 (gene 6528). Put plainly: CPHEA_Stoker_NIS_Inhibition_RAIU: CPHEA's Radioactive Iodide Uptake (RAIU) Assay for Sodium/Iodide Symporter (NIS) Inhibition, Stoker and Laws Labs (AID 2283841). A digest of the protocol: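 Test chemicals, six concentrations from 0.001 to 100uM in 0.5% DMSO, were co-incubated with carrier-free 125I (final 329pM) on hNIS-HEK293T-EPA monolayers in pH 7.4 HEPES-buffered HBSS. Plates stood 2 hours at room temperature, then were washed cold and counted.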

Assay [2] has as its system turtle Thyroid Hormone Receptor, alpha (TRa), gene 101949057. The assay can be described thus: ATG_trTRa_XSP2: Attagene TRANS-FACTORIAL Multi-Species (XSP1) HepG2 Assay for turtle Thyroid Hormone Receptor, alpha (TRa) (AID 2283834).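 Also: hits raise reporter mRNA over the DMSO baseline so AC50 marks activators.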 On the procedure:
ATG_XSP2_multi-species_TRANS is a cell-based, multiplexed assay created by modifying the existing Attagene TRANS-FACTORIAL system to include a panel of nuclear receptors from some or all the following species: human (Homo sapiens), mouse (Mus musculus), frog (Xenopus laevis), zebrafish (Danio rerio), chicken (Gallus gallus), and turtle (Chrysemys picta). The ECOTOX-FACTORIAL format uses HepG2, a human liver cell line, with measurements taken at 24 hours after chemical dosing in a 24-well plate. Xsp2 included 3 nM 6-alpha-fluorotestosterone and 1.5 nM norgestrel to stimulate the androgen receptor.ATG_trTRa_XSP2 is one of 29 assay components measured or calculated from the ATG_XSP2_multi-species_TRANS assay. It is designed to make measurements of mRNA induction, a form of inducible reporter, as detected with fluorescence intensity signals by Reverse transcription polymerase chain reaction (RT-PCR) and Capillary electrophoresis technology.The assay endpoint ATG_trTRa_XSP2 was analyzed in the positive analysis fitting direction relative to DMSO as the negative control and baseline of activity. […] Furthermore, this assay endpoint can be referred to as a primary readout, because this assay has produced multiple assay endpoints where this one serves a reporter gene function. […]

Assay [3] is described as follows: ATG_M_61_XSP2: Attagene TRANS-FACTORIAL Multi-Species (XSP2) HepG2 Assay for M61 Transcription Factor (Internal Marker) (AID 2283835; active = hit-call score of the fitted dose curve at least 0.9, where 1 is the maximum; inactive = score below 0.9;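 also: active means a rise in signal above the DMSO baseline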). A digest of the protocol: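 HepG2 cells transiently transfected with multiple GAL4-UAS reporter units; 3 nM 6-alpha-fluorotestosterone and 1.5 nM norgestrel present to stimulate androgen receptor. After 24 h compound exposure, reporter mRNA measured by RT-PCR and capillary electrophoresis fluorescence, gain-of-signal versus DMSO baseline.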

Assay [4] has as its target zebrafish Thyroid Hormone Receptor beta (TRb), thrb (gene 30607) (UniProt Q9PVE4). Put plainly: ATG_zfTRb_XSP2: Attagene TRANS-FACTORIAL Multi-Species (XSP1) HepG2 Assay for zebrafish Thyroid Hormone Receptor beta (TRb) (AID 2283836). A digest of the protocol: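 HepG2 cells transiently transfected with multiplexed GAL4-UAS reporter units expressing chimeric NR-Gal4 proteins; read 24 h after dosing. Reporter mRNA quantified by RT-PCR, 6-FAM labelling, HpaI digest and capillary electrophoresis; gain of signal fitted relative to DMSO.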

For assay [5], the target named is human Thyroid hormone Receptor alpha (TRa), THRA (gene 7067) (UniProt P10827). The assay can be described thus: ATG_hTRa_XSP2: Attagene TRANS-FACTORIAL Multi-Species (XSP2) HepG2 Assay for human Thyroid hormone Receptor alpha (TRa) (AID 2283838). The method, boiled down:
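HepG2 cells transiently transfected with multiplexed GAL4-UAS reporter units and exogenous NR-GAL4 chimeras; 24 h chemical exposure with 3 nM 6-alpha-fluorotestosterone and 1.5 nM norgestrel present. Reporter mRNA measured by RT-PCR, FAM labelling, HpaI digestion, capillary electrophoresis; gain-of-signal versus DMSO.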

Assay [6] deals with frog Thyroid hormone Receptor alpha (TRa), thra-a (gene 397942) (UniProt P15204). Put plainly: ATG_frTRa_XSP2: Attagene TRANS-FACTORIAL Multi-Species (XSP2) HepG2 Assay for frog Thyroid hormone Receptor alpha (TRa) (AID 2283839). The method, boiled down: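 HepG2 cells transiently transfected with multiplexed GAL4-UAS reporter units expressing chimeric frog TRα-Gal4; reporter mRNA read 24 h after dosing by RT-PCR, FAM-labelled primer extension, HpaI digest and capillary electrophoresis. Gain of signal fitted versus DMSO.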
Sequence of frog Thyroid hormone Receptor alpha (TRa), thra-a (gene 397942) (P15204 whole entry, looked up, the tested form may be a part): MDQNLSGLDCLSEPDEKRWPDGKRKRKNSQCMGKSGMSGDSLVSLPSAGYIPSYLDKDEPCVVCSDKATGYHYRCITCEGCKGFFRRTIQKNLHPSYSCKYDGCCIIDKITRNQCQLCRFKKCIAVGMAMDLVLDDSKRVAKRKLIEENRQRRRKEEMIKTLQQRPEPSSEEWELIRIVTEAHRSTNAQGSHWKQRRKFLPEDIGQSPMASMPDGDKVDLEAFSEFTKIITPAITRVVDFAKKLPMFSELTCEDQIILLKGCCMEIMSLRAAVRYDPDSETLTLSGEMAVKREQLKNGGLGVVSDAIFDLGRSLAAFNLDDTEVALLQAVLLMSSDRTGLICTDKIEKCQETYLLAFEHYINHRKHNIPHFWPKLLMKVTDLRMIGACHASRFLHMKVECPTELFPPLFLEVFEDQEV

For assay [7], the target named is human Thyroid hormone Receptor beta (TRb), THRB (gene 7068) (UniProt P10828). The assay can be described thus: ATG_hTRb_XSP2: Attagene TRANS-FACTORIAL Multi-Species (XSP2) HepG2 Assay for human Thyroid hormone Receptor beta (TRb) (AID 2283840).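 Also: actives raise reporter mRNA so potency reflects agonist-like gain of signal.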 A digest of the protocol:
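HepG2 cells were transiently transfected with GAL4-UAS multiplexed reporter units expressing chimeric NR-Gal4 proteins, dosed 24 h; reporter mRNA was quantified by RT-PCR, fluorescent labeling, HpaI digestion and capillary electrophoresis, fitted for gain of signal versus DMSO.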

Assay [8] is described as follows: CPHEA_Stoker_NIS_Cytotoxicity: Cytotoxicity Assessment for CPHEA's Radioactive Iodide Uptake (RAIU) Assay for Sodium/Iodide Symporter (NIS) Inhibition, Stoker and Laws Labs (AID 2283897).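 As to AC50: active means loss of ATP signal versus DMSO meaning cytotoxicity.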 The method, boiled down: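 Viability in hNIS-HEK293T-EPA cells is scored as a drop in luciferase-detected ATP following 2-hour room-temperature exposure (0.001–100uM; triplicate wells, three cell passages), with DMSO as negative control.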

Results filed as inconclusive are left out. The source made the active and inactive calls. The calls were made as follows, unless noted: active = hit-call score of the fitted dose curve at least 0.9, where 1 is the maximum; inconclusive = response in the unintended direction; inactive = score below 0.9.

Sequence of human Thyroid hormone Receptor beta (TRb), THRB (gene 7068) (P10828 whole entry, looked up, the tested form may be a part): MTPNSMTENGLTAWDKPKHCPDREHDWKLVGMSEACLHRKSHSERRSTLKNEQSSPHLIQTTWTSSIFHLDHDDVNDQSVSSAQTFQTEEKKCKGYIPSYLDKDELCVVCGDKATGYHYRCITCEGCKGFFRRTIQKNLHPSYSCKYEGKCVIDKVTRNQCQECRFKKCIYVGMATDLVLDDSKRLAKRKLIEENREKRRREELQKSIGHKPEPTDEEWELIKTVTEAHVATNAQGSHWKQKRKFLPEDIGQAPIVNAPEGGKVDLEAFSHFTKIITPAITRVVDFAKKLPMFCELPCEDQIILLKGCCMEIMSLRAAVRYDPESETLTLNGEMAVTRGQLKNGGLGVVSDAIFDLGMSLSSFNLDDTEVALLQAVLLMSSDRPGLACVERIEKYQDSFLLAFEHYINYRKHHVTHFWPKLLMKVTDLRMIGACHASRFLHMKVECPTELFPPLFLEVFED
Sequence of zebrafish Thyroid Hormone Receptor beta (TRb), thrb (gene 30607) (Q9PVE4 whole entry, looked up, the tested form may be a part): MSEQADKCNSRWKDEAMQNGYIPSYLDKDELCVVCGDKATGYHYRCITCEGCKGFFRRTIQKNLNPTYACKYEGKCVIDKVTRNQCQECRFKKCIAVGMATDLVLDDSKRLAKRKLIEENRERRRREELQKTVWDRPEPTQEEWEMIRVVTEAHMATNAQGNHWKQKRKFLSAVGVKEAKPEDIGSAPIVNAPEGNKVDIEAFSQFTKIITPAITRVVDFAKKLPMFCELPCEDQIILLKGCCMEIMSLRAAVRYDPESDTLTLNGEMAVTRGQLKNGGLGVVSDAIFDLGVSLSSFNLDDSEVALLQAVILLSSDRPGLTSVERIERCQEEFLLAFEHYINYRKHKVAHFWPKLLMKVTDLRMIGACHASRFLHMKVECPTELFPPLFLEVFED
Sequence of human Thyroid hormone Receptor alpha (TRa), THRA (gene 7067) (P10827 whole entry, looked up, the tested form may be a part): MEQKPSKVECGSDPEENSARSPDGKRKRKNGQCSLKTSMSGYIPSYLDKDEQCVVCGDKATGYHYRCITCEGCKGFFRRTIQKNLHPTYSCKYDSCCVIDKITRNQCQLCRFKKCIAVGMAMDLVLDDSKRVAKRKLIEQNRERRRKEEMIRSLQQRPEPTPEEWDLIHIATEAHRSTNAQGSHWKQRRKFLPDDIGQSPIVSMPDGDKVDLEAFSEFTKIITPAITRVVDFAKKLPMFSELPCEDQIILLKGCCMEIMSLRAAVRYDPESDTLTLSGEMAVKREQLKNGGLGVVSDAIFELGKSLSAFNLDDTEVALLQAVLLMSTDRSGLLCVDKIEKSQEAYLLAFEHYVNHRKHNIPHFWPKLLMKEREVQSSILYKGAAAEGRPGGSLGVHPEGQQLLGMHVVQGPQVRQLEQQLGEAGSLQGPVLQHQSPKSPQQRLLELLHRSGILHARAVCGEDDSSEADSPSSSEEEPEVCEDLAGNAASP

Regarding `OCCCCC(F)(F)C(F)(F)C(F)(F)C(F)(F)F`, in assay [1], the result was inactive.

Regarding `C[C@]12CC[C@H]3C(=CCc4cc(O)ccc43)[C@@H]1CCC2=O`, the result in assay [2], in assay [3], in assay [4], in assay [5], in assay [6] and in assay [7] was inactive. In addition, the outcome in assay [1] and in assay [8] was inactive.

As for `OCC(F)(F)C(F)(F)C(F)(F)C(F)(F)C(F)(F)C(F)(F)C(F)(F)C(F)(F)CO`, the AC50 – broadly, the concentration giving half of the maximal activity seen – in assay [1] was 18.3 µM (active).

As for `O=C(F)C1(F)C(F)(F)C(F)(F)C(F)(F)C(F)(F)C1(F)F`, the outcome in assay [1] was inactive.

For `CCN(CCO)S(=O)(=O)C(F)(F)C(F)(F)C(F)(F)C(F)(F)C(F)(F)C(F)(F)C(F)(F)C(F)(F)F`, in assay [1], the outcome was inactive.

Take `O=C(O)CCC(F)(F)C(F)(F)C(F)(F)C(F)(F)C(F)(F)C(F)(F)C(F)(F)F`: the outcome in assay [1] was inactive.

As for `CCc1cc(Cc2cc(CC)c(N)c(CC)c2)cc(CC)c1N`, in assay [1], the AC50 is 20 µM (active). Also, in assay [8], the result was inactive.

With `C=CC(=O)OCCC(F)(F)C(F)(F)C(F)(F)C(F)(F)F`, the outcome in assay [1] was inactive.

`CCCCCCCC/C=C\CCCCCCCC(=O)N(C)CC(=O)O`: in assay [8], the outcome was inactive.

In the case of `COCCOCCC[Si](C)(O[Si](C)(C)C)O[Si](C)(C)C`, the AC50 in assay [1] is 19.4 µM (active). Besides, the outcome in assay [8] was inactive.

As to `CCC(Cc1c(I)cc(I)c(N)c1I)C(=O)O` (centres undefined), the result in assay [1] and in assay [8] was inactive.

As to `CCCCCCCCn1sc(Cl)c(Cl)c1=O`, the AC50 in assay [1] was 9.92 µM (active). Moreover, the outcome in assay [8] was inactive.

`CC(C)Nc1ccc(NC(C)C)c2c1C(=O)c1ccccc1C2=O`: the outcome in assay [1] was inactive. Besides, the AC50 in assay [8] was 15.3 µM (active).

Turning to `CCN=C1C=CC(=C(c2ccc(N(CC)CC)cc2)c2ccc(N(CC)CC)cc2)c2ccccc21`, the AC50 was 0.553 µM (active) in assay [1] and 10 µM (active) in assay [8].

As to `C=CC(=O)OCC(F)(F)C(F)(F)C(F)(F)COC(=O)C=C`, the result in assay [1] was inactive.

In the case of `O=S(=O)(OCC(F)(F)F)C(F)(F)C(F)(F)C(F)(F)C(F)(F)F`, the result in assay [1] was inactive.

The record behind these values is PubChem BioAssay (EPA / NIEHS).
